The campaign covered roughly 220,000 compounds. About 770 (0.35%) were called active. Shown is part of a subset that was picked to be rich in actives. Unmarked numbers belong to inactive results. No stated cut-off is given here; in the data, active means activation above about 11%; inactive means the rest.

For the assay, the target named is Sphingosine 1-phosphate receptor 4 (Homo sapiens) (UniProt O95977). Briefly: activators of human S1P4 receptor – cell-based, primary screen (AID 1509).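 Further: 0% = DMSO vehicle and 100% = reference agonist.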 The conditions noted are these: S1P4-expressing cell line, agonist reporter assay; at 4.98 µM; stronger effect = higher value.
Sequence of Sphingosine 1-phosphate receptor 4 (Homo sapiens) (O95977 whole entry, looked up): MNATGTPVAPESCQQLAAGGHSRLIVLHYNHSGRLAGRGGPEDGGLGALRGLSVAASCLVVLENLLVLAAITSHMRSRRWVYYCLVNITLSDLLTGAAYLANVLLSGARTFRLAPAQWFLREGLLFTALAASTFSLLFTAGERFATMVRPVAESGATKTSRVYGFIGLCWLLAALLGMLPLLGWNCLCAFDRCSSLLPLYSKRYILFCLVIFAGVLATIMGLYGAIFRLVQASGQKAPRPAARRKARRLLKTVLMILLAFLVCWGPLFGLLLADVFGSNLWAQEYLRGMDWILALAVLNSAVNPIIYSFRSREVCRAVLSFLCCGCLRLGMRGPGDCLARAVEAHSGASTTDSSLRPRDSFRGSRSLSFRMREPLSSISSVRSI
For `CC(=O)c1cccc(NC(=O)Nc2ccc(C)cc2)c1`, the activation was -3.97%. In the case of `CC(=O)c1ccc(N2CCN(C(=O)c3ccc4nc[nH]c4c3)CC2)cc1` it was 0.76%; in that of `COc1ccc(NC(=O)C(=O)NCC(=O)Nc2cccc(C(F)(F)F)c2)cc1`, 0.93%. With `CCCc1nc(SCC(=O)Nc2ccccc2OC)c2c(=O)n(C)c(=O)n(C)c2n1` the figure was -0.79%. With `O=[N+]([O-])c1ccc(F)cc1Oc1nc(-c2cccnc2)nc2ccccc12` the figure was 0.24%. As to `CCc1ccc(-n2c(=S)sc3c(=O)n(-c4ccccc4OC)c(=S)[nH]c32)cc1`, the activation was 1.93%. With `COc1ccc(NC(=O)CSc2ncnc3[nH]ncc23)cc1` the figure was -1.23%; with `CC(=O)c1cc(C#N)c(N2CC(C)OC(C)C2)nc1C` (stereo not drawn), 2.12%.

On to `CCCCOc1ccc(-c2nnc(-c3ccco3)o2)cc1`, for which the activation was 0.55%. With `O=C(Nc1nnc(SCc2c(Cl)cccc2Cl)s1)c1cccc([N+](=O)[O-])c1`, the activation is 1.12%. With `COC(=O)[C@H](CCSC)NC(=O)Nc1ccc(OC)cc1`, the activation was 0.47%. In the case of `CC1CCCC(NC(=O)COC(=O)[C@@H]2CC(O)CN2S(=O)(=O)c2ccc3c(c2)OCCO3)C1C` (stereo partly drawn) it was 194% (active); in that of `CSCc1ccc(C(=O)Nc2cc(C)cc(C)c2)cc1`, 0.79%. In the case of `CC(=O)Nc1ccc(Nc2c3ccccc3nc3ccccc23)cc1` it was 4.18%; in that of `O=C(NC1CCCCC1)C1CCCN(S(=O)(=O)c2ccc(Br)s2)C1` (stereo not drawn), 1.69%.

As for `CCc1ccc(Nc2nnc(SCC(=O)c3ccc4c(c3)NC(=O)CO4)s2)cc1`, the activation was 1.5%. With `O=C(COC(=O)Cc1ccc(F)cc1)Nc1cc(S(=O)(=O)N2CCOCC2)ccc1N1CCCC1` the figure was 17.3% (active).

Turning to `O=C(Cn1nnc2ccccc2c1=O)NCc1ccc(Cl)cc1`, the activation is -1.75%. In the case of `CCN(CC)C(=O)Cn1cc(S(=O)(=O)CC(=O)NCc2ccc3c(c2)OCO3)c2ccccc21` it was -1.22%; in that of `CCOc1cnc(-c2c(-c3ccccc3Cl)noc2C)o1`, 0.62%. Regarding `CCN(CC)CCNC(=O)c1sc2ncn(CC(=O)Nc3ccc(C)c(Cl)c3)c(=O)c2c1C`, the activation was -1.34%. On to `O=c1cc(N2CCCCC2)c(-c2ccccc2)nn1Cc1cccc(F)c1`, for which the activation was 0.58%. Regarding `CCOC(=O)/C=c1\s/c(=C\c2ccc(C#N)cc2)c(=O)n1CC(=O)Nc1cccc(C)c1C`, the activation was -0.03%. With `COc1ccc(-c2cn3ccc(C)cc3n2)cc1` the figure was 0.65%; with `COc1ccccc1C1CC(=O)n2c(nc(-c3ccccc3)c2-c2ccccc2)S1` (stereo not drawn), -1.26%. For `CCCCCc1nnc(NC(=O)c2ccc(=O)n(C)n2)s1`, the activation is 0.34%. With `O=C(CSc1ccc(-c2ccc(F)cc2)nn1)Nc1ccc2c(c1)OCCO2` the figure was 57.3% (active); with `O=C(CCCn1c(SCC(=O)c2ccccc2)nc2ccccc2c1=O)NCC1CCCO1` (stereo not drawn), 0.54%; with `COc1ccc(CN2CN(C3CCCC3)CSC2=S)cc1`, -0.49%. In the case of `O=S(=O)(NCCc1ccncc1)c1ccccc1` it was -2.17%.

With `Cc1cc(C(=O)NNC(=O)CCC2CCCCC2)c(C)o1`, the activation was 0.49%. With `Cc1c(C(=O)Nc2cccc(-c3nnc4n3CCCCC4)c2)oc2ccccc12` the figure was 2.38%; with `CCCCc1ccc(S(N)(=O)=O)cc1`, -0.75%. With `Brc1ccc(-c2n(-c3ccccn3)c3ccccc3[n+]2-c2ccccn2)cc1` the figure was -0.47%. With `O=S(=O)(Nc1ccc(Cl)cn1)c1cnc(Cl)c(Br)c1` the figure was 0.57%. Turning to `Cn1c(SCC(=O)N2CCOCC2)nnc1-c1ccc2ncccc2c1`, the activation is 1.83%. In the case of `Cn1nnnc1SCC(=O)NNC(=O)c1ccc(Br)cc1` it was 0.67%. With `COCCn1c(SCc2nnc(-c3ccc(OC)c(OC)c3)o2)nc2sc3c(c2c1=O)CCC3` the figure was 1.63%; with `Cc1nc(-c2nnc(SCC(=O)Nc3cc(C(F)(F)F)cc(C(F)(F)F)c3)n2C)cs1`, -0.18%. Consider `Cc1ccc(/C=N/NC(=O)Cn2ccc(C(F)(F)F)n2)o1`, for which the activation is 1.08%. In the case of `O=C(CN1C(=O)NC(Cc2ccccc2)(Cc2ccccc2)C1=O)NCC1CCCCC1` it was -1.64%; in that of `O=C(COC(=O)c1cc([N+](=O)[O-])ccc1NCc1ccccc1)NC1CCCCC1`, 15.3% (active); in that of `Cc1ccc(S(=O)(=O)NC(=O)Nc2nc(-c3ccc(F)c(F)c3)cs2)cc1`, 1.19%.

`CC(=O)Nc1ccc(SCC(=O)Nc2ccccc2Oc2ccccc2)cc1`: the activation is 13.2% (active). With `Cn1c(=O)c2c(nc(N3CCOCC3)n2CCNC2=NCCC2)n(C)c1=O` the figure was -3.47%.

Consider `NNC(=O)c1ccc(COCC(F)(F)C(F)F)cc1`, for which the activation is -0.58%.

For `CCCNC(=O)c1ccccc1NC(=O)CSCc1ccc(OC)cc1`, the activation is 1.75%.

As for `CN(C)c1nc(-c2cccnc2)nc(-c2ccc(Cl)cc2)c1C#N`, the activation is 0.37%. In the case of `COC(=O)c1c(NC(=O)CN2C(=O)NC(CCc3ccccc3)C2=O)sc2c1CCCCC2` (stereo not drawn) it was 0.65%; in that of `O=C(O)CCn1cc(/C=C/C(=O)c2ccc(Cl)cc2)c(-c2cccc(Br)c2)n1`, 0.7%.

As to `O=C(NCc1ccccc1)C1CCCN(c2nc3ccsc3c(=O)s2)C1` (stereo not drawn), the activation is 2.93%. In the case of `COc1ccc(C2CC(c3cccs3)=NN2c2nc(C)c(C(C)=O)s2)cc1OC` (stereo not drawn), the activation is 2.99%.

With `COCCN(CCOC)S(=O)(=O)c1ccc(/C(O)=C(\C#N)c2nc3ccccc3[nH]2)cc1`, the activation is 0.35%. In the case of `Cc1ccc(NC(=O)CC2C(=O)N(Cc3ccccc3)C(=S)N2NC(=O)c2cccc(F)c2)c(C)c1` (stereo not drawn) it was 2.02%.

Regarding `O=C(O)C1C2CC2CN1C(=O)c1ccc(Cl)cc1Cl` (stereo not drawn), the activation was 0.08%. In the case of `NC(=O)C1=C[C@H](c2csc3ccccc23)C[C@H](OCc2ccc(CO)cc2)O1` it was 3.3%; in that of `CCOc1ccc(N2CC(C(=O)N/N=C/c3sccc3C)CC2=O)cc1` (stereo not drawn), -0.25%; in that of `COc1ccc(N(CC(=O)NC2CCCC2)C(=O)CS(=O)CC(=O)Nc2ccc3c(c2)OCO3)cc1` (stereo not drawn), 1.8%.

As to `COc1ccc(-n2c(C)cc(C(=O)COC(=O)c3cc(OC)c(OC)cc3NC(=O)c3cccs3)c2C)cc1`, the activation was -0.44%. In the case of `Cc1ccc(-n2c(C)cc(C(=O)CN3C(=O)C(=O)N(C4CCCC4)C3=O)c2C)cc1` it was 0.78%; in that of `O=C(CC1C(=O)NCCN1CC(c1ccccc1)c1ccccc1)NCCc1cn[nH]c1` (stereo not drawn), -1.81%. In the case of `COc1ccc(CCNC(=O)COC(=O)Cc2cc(OC)c(OC)c(OC)c2)cc1` it was -1.28%; in that of `CC1CN(C(=O)c2ccccc2NS(=O)(=O)c2cccc([N+](=O)[O-])c2)CC(C)O1` (stereo not drawn), 1.5%; in that of `CCOc1ncccc1C(=O)N(CC)CC(=O)Nc1ccc(NC(C)=O)cc1`, 0.47%. `CC(=O)Nc1ccccc1NC(=O)c1cc(C)cc(C)c1`: the activation is 52.2% (active). In the case of `O=C(O)/C=C/C(=O)NNc1ccc([N+](=O)[O-])cc1` it was -0.64%; in that of `COCCNC(=O)c1ccc(-n2c(SCc3cccnc3)nc3ccccc3c2=O)cc1`, 1.25%; in that of `COc1ccc(C2CC(c3cccs3)=NN2c2ccccc2)cc1` (stereo not drawn), 11.6% (active). In the case of `N#C/C=C(/c1ccc(F)cc1)N1CCOCC1` it was -1.05%; in that of `NC(=O)c1ccccc1N=Cc1ccc2ccccc2c1`, 0.55%. In the case of `CCN(CC)CCCSc1nc2ccccc2s1` it was -1.06%.

As to `Cc1noc(C)c1COC(=O)Cn1c(C)nc2ccccc21`, the activation was -0.11%. Regarding `Nc1cccc(S(=O)(=O)Nc2ccc(SC(F)F)cc2)c1`, the activation is 1.21%. In the case of `Cc1ccccc1N1CCN(Cc2nc(Cc3ccccc3F)no2)CC1` it was 0.64%; in that of `O=C(/C(=C/c1cccc(Cl)c1)c1nc2ccccc2[nH]1)c1ccccc1`, -0.48%; in that of `O=[N+]([O-])c1cccc(Nc2c3ccccc3nc3ccccc23)c1`, 13.1% (active). With `O=C(CCn1c(SCC(=O)c2ccccc2)nc2ccccc2c1=O)NCc1ccc(F)cc1` the figure was 0.31%. In the case of `COc1ccccc1CNC(=O)CCn1c(=O)sc2ccccc21` it was -0.92%. For `Cc1noc(C)c1COC(=O)COc1ccc(-c2ccccc2)cc1`, the activation is 36% (active). With `CCOC(=O)CC(NC(=O)C1c2ccccc2Oc2ccccc21)c1ccc(C)cc1` (stereo not drawn) the figure was -0.87%; with `COC(=O)[C@@H]1CC[C@H](C)[C@@H](c2ccc(C)cc2)N1C(=O)c1ccc(/C=N/O[C@H](C)c2cn([C@@H]3COC[C@H]3O)nn2)cc1`, 44.7% (active).

Regarding `Cc1cc(C)cc(NC(=O)CSc2ccccc2)c1`, the activation was -1.04%.

In the case of `CNS(=O)(=O)c1ccc(NC(=O)C2CC(=O)N(c3ccc(Cl)cc3)C2)cc1` (stereo not drawn), the activation was -4.58%.

Regarding `Cc1ccc(/C([O-])=C(/C(=S)NCc2ccco2)[n+]2ccccc2)cc1[N+](=O)[O-]`, the activation was 0.47%. In the case of `CCC(=O)/C(=C(/O)c1ccccc1)c1nc2ccccc2[nH]1` it was 12.3% (active); in that of `CCC(=O)Oc1cccc(C(=O)Nc2ccc(-c3nnc(-c4ccco4)o3)cc2)c1`, 1.45%; in that of `Fc1ccc(Nc2nnns2)cc1`, 1.1%. In the case of `N/C(=N\OC(=O)c1ccc2c(c1)OCO2)c1ccc(Br)cc1` it was -1.54%. In the case of `COc1ccc(/C=C2\N=C3CCCN3C2=O)cc1` it was 0.59%. Turning to `CC(C)(C)C1CCC(C(=O)Nc2cccnc2)CC1` (stereo not drawn), the activation is -0.6%. With `O=C(CSc1nnc(Cc2ccccc2)n1-c1ccccc1)N1CCOCC1` the figure was -2.13%; with `CCCCCNC(=O)c1cccnc1SCC(=O)Nc1ccccc1OC`, 19.3% (active).

As to `CN(C)S(=O)(=O)c1cc(NC(=O)CN2C(=O)NC3(CCCc4ccccc43)C2=O)ccc1Cl` (stereo not drawn), the activation was 0.63%.

The record behind these values is PubChem BioAssay AID1509 (The Scripps Research Institute Molecular Screening Center, 2009).
